Structures are written as SMILES. In all, about 190,000 compounds went through this assay and about 1,900 (1%) were called active.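 Rule for the calls: active = percentage of spot-positive cells more than 3 SD above its plate mean, without a fluorescence outlier flag or 80% toxicity; inconclusive = no clear call, values can overlap the other calls; inactive = the rest.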 The sample as a whole holds a higher share of actives than the screen did.

This assay is described as follows: autophagy modulators in MEF cells, primary screen, imaging, high-content, MEF GFP-LC3 (AID 463193).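 For % cells with GFP-LC3 spots: spot-positive cell cutoff set from DMSO-treated cells.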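 For toxicity: cell loss after 18 h compound exposure.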 The following applies: MEF GFP-LC3 puncta imaging, at 10 µM; % cells with GFP-LC3 spots: stronger effect = higher value; toxicity: measured here: cell loss, nuclei count.
Take `CCNC(=O)COc1cc(C)c(Br)c(C)c1`: the % cells with GFP-LC3 spots was 22.5% (inactive) and the toxicity is 9.49%.
As to `O=C(CSc1nc2ccccc2c(=O)n1CCCO)N1CCc2ccccc21`, the % cells with GFP-LC3 spots was 7.69% (inactive) and the toxicity was found to be -0.286%.
As for `Cc1ccc(Cl)cc1N1CCN(C(=O)c2cccc3c(=O)c(C)c(-c4ccccc4)oc23)CC1`, the % cells with GFP-LC3 spots is 3.68% (inactive) and the toxicity was determined as 9.69%.
In the case of `COc1ccc(OC)c(N=Cc2c(O)[nH]c3ccccc23)c1`, the % cells with GFP-LC3 spots is 30.3% (active) and the toxicity is 10.8%.
Take `Cc1c(Br)c([N+](=O)[O-])nn1CC(=O)N1CCN(Cc2ccccc2)CC1`: the % cells with GFP-LC3 spots was 3.58% (inactive) and the toxicity was 7.29%.
Turning to `O=C(CSc1cccc2cccnc12)N/N=C/c1cccnc1`, the % cells with GFP-LC3 spots was 16.6% (inactive) and the toxicity stood at 24.2%.
For the molecule `O=C(CCl)N(Cc1cccc([N+](=O)[O-])c1)c1cccc(Cl)c1`, the % cells with GFP-LC3 spots was 60.8% (active) and the toxicity is 58.5%.
Consider `COc1cccc2sc(NNC(=O)c3nc4ccccc4s3)nc12`, for which the % cells with GFP-LC3 spots was 8.59% (inactive) and the toxicity was 0.117%.
Take `CC(C)(C)CC(C)(C)NCC(O)COCCOc1ccc(Br)cc1` (configuration not stated): the % cells with GFP-LC3 spots was 10.9% (inactive) and the toxicity is 5.37%.
On to `NC(=S)N/N=C/c1ccc([N+](=O)[O-])cc1`, for which the % cells with GFP-LC3 spots was 8.24% (inactive) and the toxicity was found to be 23.5%.
Consider `COCCN(Cc1nc(-c2ccc(C(F)(F)F)cc2)no1)C(C)C`, for which the % cells with GFP-LC3 spots was 9.15% (inactive) and the toxicity stood at 9.9%.
On to `Cc1ccc(Nc2cc(C)nc3c(C)ccc([N+](=O)[O-])c23)cc1`, for which the % cells with GFP-LC3 spots is 9.29% (inactive) and the toxicity was determined as 15.4%.
In the case of `CC(C)OC(=O)C(C#N)c1nc2ccccc2nc1N1CCN(Cc2ccccc2)CC1` (configuration not stated), the % cells with GFP-LC3 spots is 41.3% (active) and the toxicity was 2.68%.
Consider `Cc1cc(C(=O)N/N=C/c2cc([N+](=O)[O-])cc(C)c2O)n[nH]1`, for which the % cells with GFP-LC3 spots was 6.01% (inactive) and the toxicity came to 8.83%.
Take `CCCOc1ccc(NC(=O)C2CCCNC2=O)cc1` (configuration not stated): the % cells with GFP-LC3 spots was 12.2% (inactive) and the toxicity was -1.43%.
For `COc1cc(N=Cc2c(O)[nH]c3ccccc23)cc(OC)c1OC`, the % cells with GFP-LC3 spots is 1.9% (inactive) and the toxicity was 14.8%.
On to `O=C(CCCN1C(=O)/C(=C/c2ccccc2)SC1=S)Nc1ccc(O)cc1`, for which the % cells with GFP-LC3 spots is 5.17% (inactive) and the toxicity came to 20.5%.
With `O=C(O)CCn1c(SCc2cc(=O)n3ccccc3n2)nc2ccsc2c1=O`, the % cells with GFP-LC3 spots is 0.605% (inactive) and the toxicity turned out to be 8.22%.
The corresponding values for `CNc1nc2c(C)cccn2c(=O)c1C=Nc1ccc(OC)cc1` are 16.2% (inactive) and 19.6%.
For `CCN1C(=O)/C(=C\N2CCOCC2)SC1=S`, the % cells with GFP-LC3 spots is 5.71% (inactive) and the toxicity is -3.29%.
Regarding `CN(c1ccccc1)c1ccc(/C=c2\s/c(=C(/C#N)C(=O)C(C)(C)C)n(Cc3ccco3)c2=O)cc1`, the % cells with GFP-LC3 spots is 71.3% (active) and the toxicity came out at -2.03%.
In the case of `O=C1CCCN1CCCNC(=S)Nc1ccc(F)c(Cl)c1`, the % cells with GFP-LC3 spots was 9.25% (inactive) and the toxicity was 10.7%.
For `CC1CCN(C2=NC(=O)/C(=C/c3cn[nH]c3-c3ccccc3)S2)CC1`, the % cells with GFP-LC3 spots is 4.99% (inactive) and the toxicity is 5.05%.
Regarding `Cc1c(/C=N/N2C(=O)C3C4C=CC(C4)C3C2=O)c2ccccc2n1C` (configuration not stated), the % cells with GFP-LC3 spots was 7.41% (inactive) and the toxicity was -40.2%.
On to `CCn1c(O)c(N=NC(=O)c2cccc(S(=O)(=O)N3CCCCC3)c2)c2ccccc21`, for which the % cells with GFP-LC3 spots is 17.3% (inactive) and the toxicity is 3.19%.
Consider `Cc1ccc(NC(=O)OCCNC(=O)c2ccncc2)cc1`, for which the % cells with GFP-LC3 spots was 5.3% (inactive) and the toxicity was 0.481%.
Turning to `Cc1ccc(N=Cc2c(O)cc(C)oc2=O)c(C)c1`, the % cells with GFP-LC3 spots was 9.61% (inactive) and the toxicity is 4.32%.
With `Cc1ccc(NC(=O)NC2CCCCC2)cc1S(=O)(=O)N1CCOCC1`, the % cells with GFP-LC3 spots was 9.14% (inactive) and the toxicity was found to be -3.67%.
For `COc1ccc(-n2ncc3c(N4CCCc5ccccc54)ncnc32)cc1`, the % cells with GFP-LC3 spots was 7.91% (inactive) and the toxicity was 7.86%.
Consider `Cc1ccc(NC(=O)CN(C)Cc2ccc(F)cc2)c([N+](=O)[O-])c1`, for which the % cells with GFP-LC3 spots is 5.2% (inactive) and the toxicity stood at 3.98%.
The corresponding values for `Nc1ccc(Nc2ccccc2)cc1` are 3.14% (inactive) and 23.3%.
For `CCOc1ncccc1C(=O)N(C)CC(=O)Nc1ccc(F)cc1` the same measures were 5.93% (inactive) and -12.3%.
In the case of `CCN1C(=O)/C(=C\N2CCN(c3cccc(Cl)c3)CC2)SC1=S`, the % cells with GFP-LC3 spots is 4.39% (active) and the toxicity stood at 13.1%.
Consider `Cc1ccc(S(=O)(=O)NCCN2CCOCC2)cc1C`, for which the % cells with GFP-LC3 spots was 1.8% (inactive) and the toxicity came to 15.4%.
For the molecule `CCOc1ccccc1NC(=O)c1cccnc1`, the % cells with GFP-LC3 spots was 1.43% (inactive) and the toxicity is 1.42%.
On to `C=CCOc1c(Br)cc(/C=N\n2nnnc2N)cc1OC`, for which the % cells with GFP-LC3 spots was 6.77% (inactive) and the toxicity came to 29%.
For `COc1ccc(CC(=O)N2N=C(C)CC2(O)C(F)(F)F)cc1` (configuration not stated), the % cells with GFP-LC3 spots is 1.78% (inactive) and the toxicity was 0.121%.
As for `COc1ccc(CC(=O)Nc2ccc(-c3nnc(-c4ccc(C)cc4)o3)cc2)cc1`, the % cells with GFP-LC3 spots was 39.9% (active) and the toxicity is 9.61%.
For `CCCCN(CC(=O)NC(C)(C)C)C(=O)C(=O)Nc1ccc2c(c1)OCCO2`, the % cells with GFP-LC3 spots is 0.957% (inactive) and the toxicity amounted to 5.19%.
Take `CCOc1ccc(Br)cc1S(=O)(=O)N1CCC(C(=O)O)CC1`: the % cells with GFP-LC3 spots was 6.06% (inactive) and the toxicity was 14.1%.
Regarding `COc1ccc(-c2nc(N)sc2C2(O)C(=O)Nc3c(Br)cc(F)cc32)cc1OC` (configuration not stated), the % cells with GFP-LC3 spots was 1.66% (inactive) and the toxicity came out at -1.9%.

The values above are taken from PubChem BioAssay AID463193 (University of Pittsburgh Molecular Library Screening Center, 2010).
